Experimental data from PubChem BioAssay AID1159580 (chemical genetic matrix, 2015).
Out of some 5,500 compounds screened, about 2,000 (36%) were called active. About 18% were inconclusive and are not listed. No stated cut-off is given here; in the data, active means normalized growth mostly below about 0.91 (no sharp cut-off); inconclusive means no clear call, values can overlap the other calls; inactive means mostly above about 0.92. This is one part of the list.

Assay: chemical genetic growth profiling, strain panel (AID 1159580);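 further: tested at 20 µM; growth read once vehicle control cultures reached saturation at 30 °C; 1 = growth at the plate median or of vehicle wells; lower values mean less growth of the strain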
Conditions: S. cerevisiae deletion strains, growth OD

Measured: normalized growth

CC(=CC1CCC(C)C2C1=C(C)CC2O)C(=O)O (stereo unspecified)
inactive: locus YAL021C, strain ccr4, hits give low values 1.01 | locus YAL026C, strain drs2, hits give low values 1.04 | locus YAL030W, strain snc1, hits give low values 1.01 | locus YBL061C, strain skt5, hits give low values 1.02 | locus YBR009C, strain hhf1, hits give low values 1.01 | locus YBR023C, strain chs3, hits give low values 1.02 | locus YBR171W, strain sec66, hits give low values 1.02 | locus YBR231C, strain swc5, hits give low values 1.02 | locus YBR279W, strain paf1, hits give low values 1.02 | locus YCL011C, strain gbp2, hits give low values 1.02 | locus YCL016C, strain dcc1, hits give low values 1.01 | locus YCL061C, strain MRC1, hits give low values 1.02 | locus YCL069W, strain vba3, hits give low values 1.01 | locus YCR088W, strain abp1, hits give low values 1.01 | locus YDL005C, strain med2, hits give low values 1.03 | locus YDL040C, strain nat1, hits give low values 1.01 | locus YDR001C, strain nth1, hits give low values 1.01 | locus YDR069C, strain doa4, hits give low values 1 | locus YDR137W, strain rgp1, hits give low values 1.04 | locus YDR159W, strain sac3, hits give low values 1.04 | locus YDR195W, strain ref2 1.02 | locus YDR297W, strain sur2, hits give low values 1.02 | locus YDR334W, strain swr1, hits give low values 1.02 | locus YDR335W, strain msn5, hits give low values 1.02 | locus YDR392W, strain spt3, hits give low values 0.944 | locus YEL003W, strain gim4, hits give low values 1.02 | locus YEL037C, strain rad23, hits give low values 1.01 | locus YEL061C, strain CIN8 (second series), hits give low values 1.02 | locus YER015W, strain faa2, hits give low values 1.03 | locus YER016W, strain bim1, hits give low values 1.02 | locus YER111C, strain swi4, hits give low values 1.01 | locus YER155C, strain BEM2 (second series), hits give low values 1.03 | locus YFR010W, strain ubp6, hits give low values 1.03 | locus YGL167C, strain pmr1, hits give low values 1.01 | locus YGL173C, strain kem1, hits give low values 1.03 | locus YGL227W, strain vid30, hits give low values 1.01 | locus YGL240W, strain doc1, hits give low values 1.02 | locus YGL253W, strain hxk2, hits give low values 1.03 | locus YHR013C, strain ard1, hits give low values 1.03 | locus YHR027C, strain rpn1, hits give low values 1.04 | locus YHR142W, strain chs7, hits give low values 1.02 | locus YJL092W, strain hpr5, hits give low values 1.02 | locus YJL095W, strain BCK1 (second series), hits give low values 1.02 | locus YJL115W, strain asf1, hits give low values 1.02 | locus YJL129C, strain trk1, hits give low values 1.04 | locus YJL154C, strain vps35, hits give low values 1.01 | locus YJL164C, strain tpk1, hits give low values 1.01 | locus YJL166W, strain qcr8, hits give low values 1.02 | locus YKL160W, strain elf1, hits give low values 1 | locus YKR026C, strain gcn3, hits give low values 1.01 | locus YKR091W, strain srl3, hits give low values 1.02 | locus YLL001W, strain dnm1, hits give low values 1.03 | locus YLL026W, hits give low values 1.03 | locus YLL041C, strain sdh2, hits give low values 1.01 | locus YLR027C, strain aat2, hits give low values 1.02 | locus YLR221C, strain rsa3, hits give low values 1.01 | locus YLR258W, strain gsy2, hits give low values 1.01 | locus YLR262C, strain YPT6 (second series), hits give low values 1.02 | locus YLR320W, strain mms22, hits give low values 1.02 | locus YLR342W, strain FKS1, hits give low values 1.02 | locus YLR357W, strain rsc2, hits give low values 0.995 | locus YLR370C, strain arc18, hits give low values 0.997 | locus YLR384C, strain iki3, hits give low values 1.02 | locus YML120C, strain ndi1, hits give low values 1.02 | locus YMR058W, strain fet3, hits give low values 1.03 | locus YMR125W, strain sto1, hits give low values 0.987 | locus YMR129W, hits give low values 1.02 | locus YMR205C, strain PFK2, hits give low values 1.02 | locus YMR231W, strain pep5, hits give low values 1.02 | locus YNL071W, strain lat1, hits give low values 1.03 | locus YNL209W, strain ssb2, hits give low values 1.03 | locus YNL248C, strain rpa49, hits give low values 1.07 | locus YNL322C, strain KRE1 (second series), hits give low values 1.01 | locus YNR049C, strain mso1, hits give low values 1.01 | locus YOR001W, strain rrp6, hits give low values 1.04 | locus YOR070C, strain gyp1, hits give low values 1 | locus YOR080W, strain dia2, hits give low values 1.02 | locus YOR083W, strain WHI5, hits give low values 1.01 | locus YOR106W, strain vam3, hits give low values 1.01 | locus YOR265W, strain rbl2, hits give low values 1.02 | locus YOR270C, strain vph1, hits give low values 1.07 | locus YOR290C, strain snf2, hits give low values 0.989 | locus YPL051W, strain arl3, hits give low values 1.03 | locus YPL078C, strain atp4, hits give low values 1.01 | locus YPL106C, strain sse1, hits give low values 1.03 | locus YPL240C, strain hsp82, hits give low values 1.02
